# Hits are enriched below; roughly 3.5% of the tested compounds scored in any of these assays.
# mHTT-CaM PPI inh: mutant huntingtin-calmodulin interaction inhibitors – biochemical, AlphaScreen, primary screen; P42858; AlphaScreen His-mHTT/GST-CaM binding, luminescence; inhibition, % at 15 µM; hit rate 3.6% among 190,000;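 also: 0% = both proteins with DMSO and 100% = one protein alone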
# Pf apPOL block: Pf-apPOL inhibitors, biochemical, fluorescence. Plasmodium falciparum apicoplast DNA polymerase (apPOL). Recombinant Pf-apPOL, molecular beacon fluorescence, 1.5 h. inhibition, % at 10 µM. hit rate 0.25% among 210,000
# Numbers without * were called inactive; nt = not tested or not shown; ! = repeats disagree. Rule as the data show it: active = inhibition above about 50%; inactive = the rest.
SMILES,mHTT-CaM PPI inh,Pf apPOL block
Cc1cc(C2C(C#N)=C(N)N(c3ccc(F)cc3)C3=C2C(=O)CCC3)c(C)s1 (centres undefined),12,-2
COc1ccc(C2C=C(c3ccc(F)cc3)N=C(N)S2)cc1 (centres undefined),36,nt
CC(=O)N(c1nc(-c2cc3cc(Br)ccc3oc2=O)cs1)c1ccccc1F,-1,15
CCCn1cnc2c(-c3ccc(Cl)cc3)csc2c1=O,-23,-6
CCn1cc2c3c(cccc31)CN(C(=O)Cc1ccc(F)cc1)CC2,64*,-5
CCOCCCNC(=O)CC1CCN(C(=O)c2sc(-c3ccccc3)nc2C)CC1,-4,7
COc1ccccc1C1CC(c2ccc(Cl)cc2Cl)Nc2nc(N)nn21 (centres undefined),57*,-3
COc1nccnc1NC1CCN(C(=O)c2ccc(Cl)s2)CC1,4,-1
Cc1ccc(-c2ncc(NC(=O)c3cc(C)on3)cn2)cc1,-2,0
CC(=O)c1cccc(Nc2nc(-c3ccc(Cl)c(Cl)c3)cs2)c1,3,1
Oc1c(C(Nc2cccc(Cl)c2)c2ccncc2)ccc2cccnc12 (centres undefined),100*,-10
CN1CCN(c2ccc([N+](=O)[O-])c(-n3nc(-c4ccccc4)c4ccccc4c3=O)c2)CC1,55*!,-5
O=C(C=Cc1ccco1)c1ccc(O)cc1,6,2
CCOC(=O)C1CCN(c2nc(-c3cccc(C)c3)nnc2C)CC1,58*,-1
CCSc1ccsc1C1C(C#N)=C(N)N(c2ccccc2)C2=C1C(=O)CCC2 (centres undefined),15,-2
Oc1ccc(Nc2nc(NCc3ccco3)c3ccccc3n2)cc1,53*,-1
COc1ccccc1N1CCN(C(=O)c2ccc(CSc3ccccc3)cc2)CC1,68*,-5
Cc1cccc(C2CCCN2C(=O)NCc2ccccc2)c1 (centres undefined),-5,1
CCSc1ccsc1C1C(C#N)=C(N)N(c2cccc([N+](=O)[O-])c2)C2=C1C(=O)CCC2 (centres undefined),27,-3
O=C(CSc1cccc2cccnc12)Nc1ccccc1,0,-1
COc1ccc(C2CC(c3cc(OC)ccc3OC)n3ncnc3N2)cc1 (centres undefined),17,-8
O=C(O)c1cccc(NC2=CC(=NS(=O)(=O)c3cccs3)c3ccccc3C2=O)c1,44,22
Cc1ccc(-c2cc(C(=O)N3CCCCCC3)ccn2)s1,4,-5
N#CCC(N)=Nc1sc2c(c1C#N)CCCC2,67*,6
C=C(C)COc1ccc(-c2[nH]ncc2Oc2ccccc2OCC)c(O)c1,66*,-2
SMILES,mHTT-CaM PPI inh,Pf apPOL block
O=C(NCc1ccc(Cl)cc1)c1ccc(N2CCNC(c3ccccc3)C2)nc1 (centres undefined),16,5
Cc1ccc(F)cc1S(=O)(=O)N1CCCN(C2CCN(CC3CC3)C2=O)CC1 (centres undefined),2,4
CCn1c(=O)c2c(ncn2Cc2ccccc2C)n(-c2ccc(C)cc2)c1=O,2,-3
COc1ccc(NC(=O)Cc2ccccc2[N+](=O)[O-])cc1OC,2,2
CN(Cc1ccccc1)c1cc2c(c3c1ccn3C)C1CCC2O1 (centres undefined),72*,-4
Oc1ccc(Oc2ncc(Cl)cc2Cl)cc1,-3,nt
CC(C)c1ccc(C(=O)Nc2cc(-c3ccccn3)no2)cc1,14,2
COc1ccc(-c2nc3cccnc3n2C2CCN(C(=O)Nc3ccccc3)C2)cc1 (centres undefined),-6,-4
CCc1ccccc1NC(=O)N1CC2CCCN2c2ccccc21 (centres undefined),79*,-1
CC1=NN(c2ccccc2)C(=O)/C1=C/c1ccccc1,17,-5
COc1ccc(N=C2SC(C(=O)O)CC(=O)N2Cc2ccc(F)cc2)cc1 (centres undefined),-4,3
CN(C)c1ccc(/C=C2\N=C(c3cccc([N+](=O)[O-])c3)OC2=O)cc1,-1,97*
O=C(O)C1CCCCC1C(=O)Nc1ccc(F)cc1 (centres undefined),-1,-6
O=C(Nc1c2c(nn1-c1ccc([N+](=O)[O-])cc1)CSC2)c1ccco1,28,17
Cc1cc2c(cc(C(=O)N3CCOCC3)n2CC2CCC2)s1,16,-8
O=C(/C=C/c1ccco1)c1cccs1,79*,11
CCOc1ccccc1NC(=O)c1ccc(OCC(=O)Nc2ccc(C)cc2C)cc1,-4,3
CC1(C(=O)NC2CCCC2)CCC(=O)N1Cc1cccc(Br)c1 (centres undefined),-13,0
CCOc1ccc(NC(=O)N2CCCC2c2nc(-c3ccc(OC)cc3)no2)cc1 (centres undefined),2,-5
COc1cc(CN2CCc3nc(Nc4ccccc4)ncc3C2)ccc1OC(C)C,57*,-1
O=C1CC(c2ccccc2)CC2=C1C(c1ccc(Cl)cc1)C1=C(N2)c2ccccc2C1=O (centres undefined),48,-1
COc1ccc(-c2c3c(=O)n(C)c(=O)n(C)c3cn2C)cc1,3,90*
CCOc1ccc(C(=O)N2CCc3c(c(C(=O)NCc4ccc(F)cc4)nn3C)C2)cc1,-9,-10
Cc1ccsc1C1C2=C(CC(C)(C)CC2=O)Nc2ncnn21 (centres undefined),87*,1
FC(F)(F)c1cccc(-c2nnc(-c3ccc(Oc4cc(Cl)cc(Cl)c4)o3)o2)c1,nt,0
SMILES,mHTT-CaM PPI inh,Pf apPOL block
CCCSc1nnc2c(n1)OC(/C=C/c1ccco1)Nc1ccccc1-2 (centres undefined),54*,2
O=C(c1cc(C2CC2)[nH]n1)N1CCc2nc3cc(-c4ccccc4Cl)[nH]n3c(=O)c2C1,59*,26
CCN1c2ccc(F)cc2C(=O)NC12CCN(C(=O)Cc1ccccc1Cl)CC2,9,2
C=CCNc1nc(-c2ccncc2)cs1,-1,-4
O=C(Nc1nc(-c2ccccn2)cs1)c1cc2cc([N+](=O)[O-])ccc2s1,23,-28
CCN(CC)CCC(c1cc(OC)c(OC)c(OC)c1)c1c(OC)cc(OC)c2ccc(=O)oc12 (centres undefined),4,-8
CN(CC(=O)NCCc1ccccc1)S(=O)(=O)c1ccc2[nH]c3c(c2c1)CCCC3,33,-4
Cn1cc(CN2CCC(C(=O)NCc3ccco3)CC2)c2cc(Cl)ccc21,25,-3
N#CCc1cc(-c2ccccc2F)on1,-23,-5
COc1ccc(C=CC(=O)Nc2ccccc2C(O)(Cc2ccccc2)c2ccccc2)cc1 (centres undefined),nt,2
COc1ccc(C(=O)COc2ccc3c(c2)OC(=CC2=Cc4ccccc4OC2)C3=O)cc1OC,58*,-6
CC1(C)CC(=O)C2=C(C1)N=C1c3ccccc3C(=O)C1C2c1ccccc1Cl (centres undefined),13,11
Cc1cc(NS(=O)(=O)c2ccc(NC(=O)c3ccncc3)cc2)nc(C)n1,3,2
Cc1cccc(-n2ccnc2SCC(=O)Nc2ccc(Cl)c(Cl)c2)c1C,95*,-7
Cc1ccc(CNC(=O)c2cc(-c3ccc(Br)s3)nc3ccccc23)o1,96*,-6
Cc1cccc(C2=N/C(=C/c3ccccc3C(F)(F)F)C(=O)O2)c1,5,-5

# Screens (PubChem BioAssay)
